Tests used:
Assay in all cases: log2 ratio of Biotin-Ahx-Ub-VS probe labelling (fragment/DMSO); higher = less target engagement (more negative = stronger competition), active = hit call of the paper (q ≤ 0.05, log2 ratio ≤ -1)
Conditions in all cases: compound concentration: 200 uM; treatment time: 3 h
[1] = target: USP34 (UniProt Q70CQ2)
Method in brief: (§1)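 Global-median-normalised Spectronaut label-free quantities were compared by unpaired t-test, and values are average log2 ratios of fragment over vehicle. Only proteins with ≥2 unique peptides were used. HEK293T lysate (495 µg per sample) was treated in triplicate with fragment at 200 µM or vehicle for 3 h and then with Biotin-Ahx-Ub-VS at 0.5 µM final for 1 h. Labelled DUBs were then NeutrAvidin-enriched, digested with LysC and trypsin, and run by diaPASEF LC-MS/MS.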

[2] = target: T1, USP36 (UniProt Q9P275)
T1 sequence (whole entry): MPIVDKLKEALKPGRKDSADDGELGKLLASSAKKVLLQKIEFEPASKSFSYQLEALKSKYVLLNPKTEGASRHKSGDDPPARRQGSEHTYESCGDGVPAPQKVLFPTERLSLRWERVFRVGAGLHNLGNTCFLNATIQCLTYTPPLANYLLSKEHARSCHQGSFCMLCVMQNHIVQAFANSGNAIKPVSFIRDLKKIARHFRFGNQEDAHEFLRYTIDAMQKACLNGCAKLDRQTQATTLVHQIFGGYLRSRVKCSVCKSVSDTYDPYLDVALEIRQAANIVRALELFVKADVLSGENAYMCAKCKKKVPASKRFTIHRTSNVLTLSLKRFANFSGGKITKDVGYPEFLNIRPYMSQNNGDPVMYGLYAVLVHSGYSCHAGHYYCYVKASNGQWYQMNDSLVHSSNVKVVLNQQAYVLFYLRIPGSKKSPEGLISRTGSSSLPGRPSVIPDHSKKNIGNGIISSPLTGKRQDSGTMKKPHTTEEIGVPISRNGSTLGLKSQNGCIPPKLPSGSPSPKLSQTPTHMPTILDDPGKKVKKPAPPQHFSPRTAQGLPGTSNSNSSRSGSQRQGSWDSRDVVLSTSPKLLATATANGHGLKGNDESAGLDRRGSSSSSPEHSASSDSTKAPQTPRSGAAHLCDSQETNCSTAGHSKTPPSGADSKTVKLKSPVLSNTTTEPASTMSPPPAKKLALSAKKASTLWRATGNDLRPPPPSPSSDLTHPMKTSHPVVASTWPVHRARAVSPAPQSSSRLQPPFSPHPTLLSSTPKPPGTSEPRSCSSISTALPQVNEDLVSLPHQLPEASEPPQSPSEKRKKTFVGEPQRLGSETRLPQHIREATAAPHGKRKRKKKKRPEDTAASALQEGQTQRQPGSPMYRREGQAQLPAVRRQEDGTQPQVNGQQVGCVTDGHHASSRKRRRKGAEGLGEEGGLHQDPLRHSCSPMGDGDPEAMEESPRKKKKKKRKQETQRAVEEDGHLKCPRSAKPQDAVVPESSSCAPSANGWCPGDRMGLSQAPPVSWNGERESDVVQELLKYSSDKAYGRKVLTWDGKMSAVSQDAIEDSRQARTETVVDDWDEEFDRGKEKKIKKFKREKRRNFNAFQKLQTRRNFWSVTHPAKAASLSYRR
Method in brief: as §1

[3] = target: T2, USP38 (UniProt Q8NB14)
T2 sequence (whole entry): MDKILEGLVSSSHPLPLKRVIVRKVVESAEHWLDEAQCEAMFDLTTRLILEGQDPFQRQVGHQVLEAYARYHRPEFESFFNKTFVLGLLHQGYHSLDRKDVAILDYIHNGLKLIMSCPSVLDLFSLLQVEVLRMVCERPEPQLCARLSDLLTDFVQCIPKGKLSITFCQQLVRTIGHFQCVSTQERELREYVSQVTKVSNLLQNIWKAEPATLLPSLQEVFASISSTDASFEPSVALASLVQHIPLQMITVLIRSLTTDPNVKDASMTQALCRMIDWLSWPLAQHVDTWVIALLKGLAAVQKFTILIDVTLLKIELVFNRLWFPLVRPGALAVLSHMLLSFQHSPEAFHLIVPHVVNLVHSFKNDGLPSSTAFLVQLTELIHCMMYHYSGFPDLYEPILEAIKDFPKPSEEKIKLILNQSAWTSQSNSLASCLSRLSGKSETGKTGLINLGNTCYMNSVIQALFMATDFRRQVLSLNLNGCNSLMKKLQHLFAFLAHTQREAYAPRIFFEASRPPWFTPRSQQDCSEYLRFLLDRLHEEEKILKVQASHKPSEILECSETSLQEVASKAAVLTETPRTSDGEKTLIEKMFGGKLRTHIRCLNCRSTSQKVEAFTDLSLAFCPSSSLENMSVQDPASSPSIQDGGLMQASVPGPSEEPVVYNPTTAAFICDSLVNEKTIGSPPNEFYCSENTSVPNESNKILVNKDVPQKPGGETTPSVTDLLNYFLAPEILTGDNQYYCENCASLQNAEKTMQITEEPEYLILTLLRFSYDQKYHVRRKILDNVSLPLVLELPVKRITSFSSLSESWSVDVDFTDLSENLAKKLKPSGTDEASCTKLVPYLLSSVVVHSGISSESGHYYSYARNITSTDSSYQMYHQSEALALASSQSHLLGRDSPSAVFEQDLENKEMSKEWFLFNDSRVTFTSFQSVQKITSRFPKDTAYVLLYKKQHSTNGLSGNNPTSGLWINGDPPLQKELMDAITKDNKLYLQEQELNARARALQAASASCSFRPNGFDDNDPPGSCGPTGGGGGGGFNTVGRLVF
Method in brief: as §1

[4] = target: T3, USP39 (UniProt Q53GS9)
T3 sequence (whole entry): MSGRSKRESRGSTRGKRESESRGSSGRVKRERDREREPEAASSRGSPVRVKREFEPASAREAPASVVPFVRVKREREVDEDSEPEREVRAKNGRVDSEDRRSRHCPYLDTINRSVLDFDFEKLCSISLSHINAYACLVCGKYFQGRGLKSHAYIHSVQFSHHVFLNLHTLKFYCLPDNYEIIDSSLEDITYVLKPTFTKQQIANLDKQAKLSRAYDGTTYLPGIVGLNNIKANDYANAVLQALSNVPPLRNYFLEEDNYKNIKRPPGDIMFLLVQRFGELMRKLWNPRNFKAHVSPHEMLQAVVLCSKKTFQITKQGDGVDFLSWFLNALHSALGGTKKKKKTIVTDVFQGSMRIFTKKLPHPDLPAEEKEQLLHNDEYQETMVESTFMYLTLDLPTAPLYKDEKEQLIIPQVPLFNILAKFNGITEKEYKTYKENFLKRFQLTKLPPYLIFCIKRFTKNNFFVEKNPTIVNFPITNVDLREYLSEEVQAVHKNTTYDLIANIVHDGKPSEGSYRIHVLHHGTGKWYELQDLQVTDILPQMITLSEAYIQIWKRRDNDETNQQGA
Method in brief: as §1

[5] = target: T4, USP4 (UniProt Q13107)
T4 sequence (whole entry): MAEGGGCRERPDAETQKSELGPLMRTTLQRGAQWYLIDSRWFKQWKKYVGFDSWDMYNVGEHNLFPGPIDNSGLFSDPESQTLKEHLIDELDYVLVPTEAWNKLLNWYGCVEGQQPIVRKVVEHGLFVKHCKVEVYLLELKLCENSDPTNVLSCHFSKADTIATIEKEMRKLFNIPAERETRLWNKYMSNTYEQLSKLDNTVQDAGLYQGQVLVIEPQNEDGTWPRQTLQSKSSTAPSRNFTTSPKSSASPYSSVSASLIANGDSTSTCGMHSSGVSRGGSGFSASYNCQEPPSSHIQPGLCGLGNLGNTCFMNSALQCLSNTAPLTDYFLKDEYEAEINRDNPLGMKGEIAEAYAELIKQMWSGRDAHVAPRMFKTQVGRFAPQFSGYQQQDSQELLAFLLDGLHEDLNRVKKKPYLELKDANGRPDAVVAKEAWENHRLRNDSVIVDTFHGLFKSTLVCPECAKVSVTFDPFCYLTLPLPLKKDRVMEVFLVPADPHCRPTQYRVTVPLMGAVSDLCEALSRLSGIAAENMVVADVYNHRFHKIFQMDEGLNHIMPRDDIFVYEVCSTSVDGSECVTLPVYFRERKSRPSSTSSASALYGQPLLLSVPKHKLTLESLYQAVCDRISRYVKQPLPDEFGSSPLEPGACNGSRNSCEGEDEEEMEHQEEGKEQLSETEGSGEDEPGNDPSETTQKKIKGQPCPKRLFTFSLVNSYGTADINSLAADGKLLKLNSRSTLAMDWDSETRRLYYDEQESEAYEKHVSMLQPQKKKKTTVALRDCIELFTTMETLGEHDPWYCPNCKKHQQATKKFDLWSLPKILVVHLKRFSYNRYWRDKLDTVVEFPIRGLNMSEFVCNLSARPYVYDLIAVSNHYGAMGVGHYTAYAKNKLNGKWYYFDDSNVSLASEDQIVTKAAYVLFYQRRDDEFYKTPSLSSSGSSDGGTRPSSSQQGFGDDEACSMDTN
Method in brief: as §1

Measured: log2 ratio of Biotin-Ahx-Ub-VS probe labelling

USP34, sequence (Q70CQ2 whole entry, the tested form may be a part): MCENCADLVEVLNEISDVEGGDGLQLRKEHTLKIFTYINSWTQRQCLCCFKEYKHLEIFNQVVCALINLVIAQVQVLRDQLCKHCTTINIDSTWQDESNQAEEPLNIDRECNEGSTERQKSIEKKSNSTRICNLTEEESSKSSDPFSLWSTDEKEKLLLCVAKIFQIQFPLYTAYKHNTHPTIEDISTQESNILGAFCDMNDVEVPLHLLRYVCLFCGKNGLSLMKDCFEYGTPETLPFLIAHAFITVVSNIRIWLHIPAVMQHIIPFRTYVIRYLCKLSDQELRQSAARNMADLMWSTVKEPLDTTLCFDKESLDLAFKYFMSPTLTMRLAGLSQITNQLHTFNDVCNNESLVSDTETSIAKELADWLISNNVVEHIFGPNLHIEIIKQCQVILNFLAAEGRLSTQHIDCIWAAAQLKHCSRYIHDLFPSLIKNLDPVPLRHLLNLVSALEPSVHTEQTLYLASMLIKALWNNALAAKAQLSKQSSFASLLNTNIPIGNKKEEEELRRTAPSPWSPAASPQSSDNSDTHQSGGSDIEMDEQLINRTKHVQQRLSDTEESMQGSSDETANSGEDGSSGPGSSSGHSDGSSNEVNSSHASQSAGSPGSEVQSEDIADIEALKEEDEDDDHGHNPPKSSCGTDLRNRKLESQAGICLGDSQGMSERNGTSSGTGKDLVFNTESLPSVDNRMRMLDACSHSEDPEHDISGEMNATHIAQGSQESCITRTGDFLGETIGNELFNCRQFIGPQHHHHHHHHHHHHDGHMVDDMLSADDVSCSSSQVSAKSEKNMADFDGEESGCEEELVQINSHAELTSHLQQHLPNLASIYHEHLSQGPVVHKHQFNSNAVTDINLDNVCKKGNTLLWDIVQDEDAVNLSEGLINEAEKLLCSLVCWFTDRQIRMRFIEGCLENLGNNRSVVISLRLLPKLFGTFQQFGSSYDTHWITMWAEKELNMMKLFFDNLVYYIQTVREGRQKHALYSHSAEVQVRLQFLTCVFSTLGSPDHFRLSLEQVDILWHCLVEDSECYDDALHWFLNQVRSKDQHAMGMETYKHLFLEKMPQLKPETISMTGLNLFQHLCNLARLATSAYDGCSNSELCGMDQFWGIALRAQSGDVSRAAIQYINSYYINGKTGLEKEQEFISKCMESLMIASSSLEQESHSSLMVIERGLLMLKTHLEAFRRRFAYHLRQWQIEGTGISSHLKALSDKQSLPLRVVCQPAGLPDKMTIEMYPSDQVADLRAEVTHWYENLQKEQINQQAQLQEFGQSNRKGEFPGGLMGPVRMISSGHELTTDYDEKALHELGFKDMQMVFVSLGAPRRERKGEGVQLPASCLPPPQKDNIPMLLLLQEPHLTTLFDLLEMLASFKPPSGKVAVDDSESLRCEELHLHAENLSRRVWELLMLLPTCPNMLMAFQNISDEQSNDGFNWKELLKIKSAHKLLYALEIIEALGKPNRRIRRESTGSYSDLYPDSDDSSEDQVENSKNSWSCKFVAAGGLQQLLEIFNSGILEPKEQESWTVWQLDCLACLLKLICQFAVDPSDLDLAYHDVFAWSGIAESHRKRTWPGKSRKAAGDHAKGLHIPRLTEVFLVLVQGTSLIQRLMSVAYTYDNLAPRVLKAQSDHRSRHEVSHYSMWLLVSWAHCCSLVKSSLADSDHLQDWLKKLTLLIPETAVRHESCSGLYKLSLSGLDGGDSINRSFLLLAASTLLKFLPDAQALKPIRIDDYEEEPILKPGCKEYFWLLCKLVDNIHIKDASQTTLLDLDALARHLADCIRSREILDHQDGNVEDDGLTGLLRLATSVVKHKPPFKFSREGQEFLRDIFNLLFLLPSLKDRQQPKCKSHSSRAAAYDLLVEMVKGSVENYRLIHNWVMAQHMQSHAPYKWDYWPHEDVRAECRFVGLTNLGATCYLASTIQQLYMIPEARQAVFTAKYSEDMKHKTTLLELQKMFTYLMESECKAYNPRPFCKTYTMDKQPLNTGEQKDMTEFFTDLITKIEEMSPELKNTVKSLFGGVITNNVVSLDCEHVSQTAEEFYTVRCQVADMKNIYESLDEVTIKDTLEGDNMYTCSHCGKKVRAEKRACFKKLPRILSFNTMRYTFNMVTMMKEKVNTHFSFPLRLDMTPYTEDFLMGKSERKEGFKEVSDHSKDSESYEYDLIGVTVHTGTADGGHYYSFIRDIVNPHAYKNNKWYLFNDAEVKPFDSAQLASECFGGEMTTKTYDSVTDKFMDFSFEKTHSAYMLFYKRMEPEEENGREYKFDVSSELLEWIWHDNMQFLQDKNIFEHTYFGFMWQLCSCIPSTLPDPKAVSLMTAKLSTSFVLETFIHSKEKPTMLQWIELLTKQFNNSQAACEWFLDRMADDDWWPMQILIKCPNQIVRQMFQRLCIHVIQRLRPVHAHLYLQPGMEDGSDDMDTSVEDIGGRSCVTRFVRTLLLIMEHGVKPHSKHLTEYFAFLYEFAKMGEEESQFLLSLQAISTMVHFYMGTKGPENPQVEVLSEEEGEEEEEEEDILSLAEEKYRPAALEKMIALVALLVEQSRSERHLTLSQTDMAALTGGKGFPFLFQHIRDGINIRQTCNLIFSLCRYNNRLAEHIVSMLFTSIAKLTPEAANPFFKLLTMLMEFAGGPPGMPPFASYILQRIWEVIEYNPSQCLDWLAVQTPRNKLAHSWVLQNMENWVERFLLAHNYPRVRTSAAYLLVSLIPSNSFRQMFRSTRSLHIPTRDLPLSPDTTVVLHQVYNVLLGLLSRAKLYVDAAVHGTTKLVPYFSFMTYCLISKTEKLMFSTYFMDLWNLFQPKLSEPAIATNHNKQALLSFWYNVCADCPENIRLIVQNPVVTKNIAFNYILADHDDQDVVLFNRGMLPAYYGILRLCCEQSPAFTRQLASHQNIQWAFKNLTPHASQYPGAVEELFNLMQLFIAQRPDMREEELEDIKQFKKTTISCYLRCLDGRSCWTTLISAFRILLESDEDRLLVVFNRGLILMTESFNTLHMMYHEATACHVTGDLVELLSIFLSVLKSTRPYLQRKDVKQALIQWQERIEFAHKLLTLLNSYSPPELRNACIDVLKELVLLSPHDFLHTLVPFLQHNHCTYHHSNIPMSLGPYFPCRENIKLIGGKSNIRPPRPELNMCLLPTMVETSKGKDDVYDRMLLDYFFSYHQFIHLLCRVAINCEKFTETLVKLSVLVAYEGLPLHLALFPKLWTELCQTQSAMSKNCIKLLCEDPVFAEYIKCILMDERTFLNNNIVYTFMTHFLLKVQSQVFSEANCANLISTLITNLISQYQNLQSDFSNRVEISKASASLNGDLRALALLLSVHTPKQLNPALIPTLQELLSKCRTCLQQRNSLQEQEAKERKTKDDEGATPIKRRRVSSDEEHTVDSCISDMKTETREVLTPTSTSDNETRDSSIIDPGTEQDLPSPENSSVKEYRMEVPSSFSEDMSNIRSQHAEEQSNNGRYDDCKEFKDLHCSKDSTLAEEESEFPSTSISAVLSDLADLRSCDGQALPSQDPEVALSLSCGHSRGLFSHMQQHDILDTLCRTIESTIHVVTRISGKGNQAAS

NC(=O)C1CCCCN1C(=O)CCl (stereo not given)
inactive: [1] -0.0479 | [2] -0.322 | [3] 0.0849 | [4] 0.0987 | [5] -0.0651
